# PfM18AAP inh: blocks P. falciparum M18 aspartyl aminopeptidase; recombinant PfM18AAP, H-Glu-NHMec fluorogenic cleavage; inhibition, % at 7.35 µM; 290,000 compounds, 1.2% hits;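 active = inhibition above the campaign mean inhibition over all tested compounds plus 3 SD, cut at about 28% in these data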;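 note: 0% = plate median of test compound wells and 100% = 2 mM ZnCl2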
# ALR H2O2 inh: inhibitors of human sulfhydryl oxidase ALR | P55789 | purified ALR, DTT oxidation, H2O2 HRP-luminol luminescence | inhibition, % (concentration not given with the values) | 290,000 compounds, 3.8% hits;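 active = mean replicate inhibition above about 79%, with every replicate also reaching it, limit read from the data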
# Yeast superoxide: caloric restriction mimetics inhibiting age-related superoxide in yeast. S. cerevisiae aged cells, superoxide DHE fluorescence; active compounds read low. superoxide response (% of plate mean), % at 10 µM. 330,000 compounds, 0.18% hits. AID 2690;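 active = superoxide response under a set limit, about three screen SD below normal, cut at about 65% in these data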;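 note: yeast aged for seven days with compound at 30 °C before DHE staining; 100% = average MFI of all compound-treated wells on the plate with controls excluded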
# CendR NRP1 mod: alters CendR peptide binding to human NRP-1 | AID 602438 | 360,000 compounds, 0.85% hits | O14786 | inhibition, % at 25 µM | FAM-RPARPAR peptide binding to NRP-1, fluorescence polarization;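 active = inhibition or corrected inhibition above about 18%, plus a signal ratio from 0.5 to 1.5, limit read from the data, passing the limit was not always enough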
# Target sequence (O14786 whole entry, looked up): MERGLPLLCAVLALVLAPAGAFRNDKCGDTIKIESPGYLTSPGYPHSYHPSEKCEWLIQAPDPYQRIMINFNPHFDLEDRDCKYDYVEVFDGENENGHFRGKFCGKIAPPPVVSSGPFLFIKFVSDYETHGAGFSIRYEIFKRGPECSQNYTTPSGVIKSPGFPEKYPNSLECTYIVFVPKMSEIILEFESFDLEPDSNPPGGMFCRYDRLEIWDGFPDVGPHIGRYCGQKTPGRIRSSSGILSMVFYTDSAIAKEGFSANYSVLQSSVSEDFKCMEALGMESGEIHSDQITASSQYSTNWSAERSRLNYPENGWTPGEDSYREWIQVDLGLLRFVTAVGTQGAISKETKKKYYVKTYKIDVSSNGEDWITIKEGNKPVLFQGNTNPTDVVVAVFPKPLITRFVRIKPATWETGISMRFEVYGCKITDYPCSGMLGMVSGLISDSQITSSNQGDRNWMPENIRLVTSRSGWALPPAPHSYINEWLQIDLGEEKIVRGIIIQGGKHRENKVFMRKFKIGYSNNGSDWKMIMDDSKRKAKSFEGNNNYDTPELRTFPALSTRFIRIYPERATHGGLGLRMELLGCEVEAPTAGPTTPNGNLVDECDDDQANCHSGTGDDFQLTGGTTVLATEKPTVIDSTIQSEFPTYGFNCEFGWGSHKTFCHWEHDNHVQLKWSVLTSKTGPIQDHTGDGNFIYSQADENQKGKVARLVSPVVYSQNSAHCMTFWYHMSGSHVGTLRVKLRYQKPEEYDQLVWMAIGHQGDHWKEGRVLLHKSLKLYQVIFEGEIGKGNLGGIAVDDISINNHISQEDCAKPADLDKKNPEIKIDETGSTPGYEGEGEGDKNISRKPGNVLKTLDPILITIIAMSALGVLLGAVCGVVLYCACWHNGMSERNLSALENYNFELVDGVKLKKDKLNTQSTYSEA
# APOBEC3G inh: inhibitors of human APOBEC3G DNA deaminase | Q9HC16 | recombinant A3G, ssDNA deamination FAM/TAMRA fluorescence | inhibition, % at 20 µM | 330,000 compounds, 0.28% hits | AID 493012;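 active = inhibition of at least 40% at 20 µM, with no more than 30% in the related APOBEC3A deaminase screen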;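 note: plate controls were DMSO wells with A3G for no effect and wells lacking A3G enzyme for full effect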
# APOBEC3A inh: human APOBEC3A DNA deaminase inhibition | P31941 | inhibition, % at 20 µM | recombinant A3A, FAM/TAMRA ssDNA deamination fluorescence | AID 493011 | 330,000 compounds, 0.41% hits;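 active = at least 40% inhibition at 20 µM here, with at most 30% in a related deaminase screen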;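 note: plate controls were A3A with DMSO for no effect and wells lacking A3A enzyme for full effect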
# * marks the source's active call; other numbers are inactive results; ? = inconclusive; . = not tested or not shown. A selection: hits, their analogues and other compounds. The true share with any hit is near 5.2%.
SMILES,PfM18AAP inh,ALR H2O2 inh,Yeast superoxide,CendR NRP1 mod,APOBEC3G inh,APOBEC3A inh
COC(=O)c1[nH]c(=O)c2ccccc2c1O,7,98*,131,-5,-3,0
O=C(NC(=S)Nc1ccccc1N1CCCC1)c1ccco1,11,?,101,28*,-2,0
N#CCC(=O)Nc1ccc(C(=O)NCCc2c[nH]c3ccccc23)cc1,2,98*,97,-2,-9,-6
O=C(NCCCO)C(=O)Nc1cc2c3c(c1)CCC(=O)N3CCC2,0,3,112,5,-7,-4
CC1Oc2ccccc2C=C1/C=N/Nc1ccc(C(=O)O)cc1 (stereo not drawn),-2,92*,99,4,3,-8
Clc1ccc(-c2nc3ncccn3c2Nc2ccc3c(c2)OCCO3)cc1,-11,-10,107,0,0,5
C=CC(C)n1c(Br)nc2c1c(=O)[nH]c(=O)n2C (stereo not drawn),2,4,95,-9,-6,-2
Cc1cccc(NC(=O)c2cc(NC(=O)C3CCCCC3C(=O)O)ccc2N2CCCCC2)c1 (stereo not drawn),8,.,79,-17,-3,-2
Nc1ccc(S(N)(=O)=O)cc1N,15,84*,77,-12,-2,4
CCOC(Cn1cc([N+](=O)[O-])c(=O)[nH]c1=O)OCC,.,.,.,4,.,.
Cc1cccc(NC(=O)CSc2nc3[nH]c(=O)cc(O)c3s2)c1,.,99*,86,-15,-7,2
O=[N+]([O-])c1ccccc1N/N=C/c1ccccc1,-1,-7,98,8,-5,-6
COc1ccc(OC)c(S(=O)(=O)Nc2cccc(O)c2)c1,.,18,98,-14,-9,1
O=C(CSc1nnc(-c2cccnc2)n1Cc1ccco1)c1ccccc1,-2,74,93,-6,-9,-1
CC(=O)NC1C(=O)N=C(SC(C)C(=O)Nc2cccc(Cl)c2)NC1=O (stereo not drawn),4,98*,100,11,-5,-2
C=CCON1C(=O)c2ccccc2C1=O,3,-2,111,-9,-7,-3
O=[N+]([O-])c1ccc([N+](=O)[O-])c(Nc2ccc(N3CCOCC3)cc2)c1,-1,98*,92,6,0,-4
Cc1ccc(-c2csc(NC(=O)CSc3nc4ccccc4o3)n2)cc1,-1,-2,101,1,-4,2
COc1ccc2[nH]c3c(c2c1)CCNC3C1CC=C(C)CC1 (stereo not drawn),6,-1,97,-10,-9,0
Cc1nn2c(CN(C(=O)c3ccco3)c3ccccc3)nnc2c2ccccc12,-3,.,.,4,.,.
CCSc1nc2ccccc2c(=O)n1C1CCOC(C)(C)C1 (stereo not drawn),-3,1,113,11,-5,-4
Cc1nn(Cc2ccc(Cl)cc2)c(C)c1NC(=O)CSc1nc2c(c(C(F)(F)F)n1)CCc1ccccc1-2,8,98*,101,-16,0,5
COc1ccc(NC(=O)CSc2ccc3nnc(-c4cccnc4)n3n2)cc1,-2,-3,105,7,-6,0
COc1cc(OC)c(C2CC(=O)N3CN(c4ccc(C)cc4)CSC3=C2C#N)cc1OC (stereo not drawn),31*,-36,108,-19,39,5
CCOC(=O)c1cccc(N2CC3CNC(=O)C2(C(=O)OC)N3C)c1 (stereo not drawn),.,0,102,21*,-5,2
SMILES,PfM18AAP inh,ALR H2O2 inh,Yeast superoxide,CendR NRP1 mod,APOBEC3G inh,APOBEC3A inh
O=S(=O)(NN=Cc1ccc(O)cc1O)c1cc(Cl)c(Cl)cc1Cl,.,.,.,-5,.,.
COc1cc(/C=C(\C#N)c2ccccn2)cc(OC)c1O,13,98*,106,-77,-31,-33
O=C(COC(=O)c1ccccc1SCC(=O)N1CCCC1)Nc1ccccc1C(F)(F)F,10,-5,103,32*,4,0
Cc1ccc(S(=O)(=O)/N=C2/C=C(Sc3ncn[nH]3)C(=O)c3ccccc32)c(C)c1,38*,-5,155,.,.,.
COc1ccc2c(c1)-c1c(ssc1=S)C(C)(C)N2S(=O)(=O)c1ccc(C)cc1,19,-3,99,-24,-9,-3
CCOCCc1nnc(NC(=O)c2cccs2)s1,7,1,99,-3,-3,-2

# Bioassay records (PubChem)
